The source made the active and inactive calls. How the source made its calls: active means hit-call score of the fitted dose curve at least 0.9, where 1 is the maximum; inactive means score below 0.9.

This assay is described as follows: CEETOX_H295R_ESTRONE: CeeTox H295R High-throughput Steroidogenesis Assay for Estrone (AID 2283441).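 Further: estrone secreted into medium measured by LC-MS/MS after dansyl derivatization.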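 On AC50: human adrenal H295R cells prestimulated with forskolin for two days.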 The note with it: actives raise or lower the signal. As for the experimental part:
CEETOX_H295R is a cell-based, multiplexed-readout assay that uses H295R, a human adrenal gland cell line, with measurements taken at 48 hours after chemical dosing in a 96-well plate.CEETOX_H295R_ESTRONE is one of 23 assay component(s) measured or calculated from the CEETOX_H295R assay. It is designed to make measurements of hormone induction, a form of inducible reporter, as detected with absorbance signals by HPLC-MS-MS technology.Data from the assay component CEETOX_H295R_ESTRONE was analyzed into 1 assay endpoint. This assay endpoint, CEETOX_H295R_ESTRONE, was analyzed with bidirectional fitting relative to DMSO as the negative control and baseline of activity. Using a type of inducible reporter, gain or loss-of-signal activity using HPLC-MS-MS was used to understand synthesis of Estrone in H295R cell line at 48hr of chemical exposure. To generalize the intended target to other relatable targets, this assay endpoint is annotated to the steroid hormone intended target family, where the subfamily is estrogens.
Cell culture and media preparation procedures were conducted in accordance with OECD Test No. 456 guidelines, with minor modifications. H295R cells (ATCC CRL-2128) were expanded for 5 passages and frozen in batches in liquid nitrogen. Prior to the steroidogenesis assay, H295R cells were thawed and passed at least 4 times. The maximum passage was 10. […] After seeding cells into 96-well plates at 50-60% confluency, cells were allowed to adhere overnight. Prior to chemical testing, culture medium was replaced with 175 uL medium containing 10 uM forskolin to stimulate steroidogenesis for 48 hours. Following prestimulation, forskolin medium was replaced with medium containing test chemical solubilized in DMSO (ensuring a final concentration of 0.1% DMSO). Test chemicals were incubated for 48 hours, then the medium was removed and split into 2 vials containing approximately 75uL each, and stored at -80 C prior to hormone analysis. For steroid quantification, media samples were shipped to OpAns, LLC (Durham, NC) on dry ice, and samples were thawed to room temperature prior to liquid-liquid extraction. Steroid hormones were extracted from media samples using methyl tertbutyl ether (MTBE). An extra derivatization with dansyl chloride was included for estrogen (estrone and estradiol) detection only. Steroid hormones were separated by HPLC, eluted using a reverse phase C18 gradient with electrospray positive ionization, followed by quantification by tandem mass spectrometry (MS/MS). Data were acquired on a MassHunter Workstation Acquisition version B03.01 (Agilent Technologies, Inc.) and processed using MassHunter Quantitative Analysis for QQQ. Accuracy was determined for each hormone analyte from 3 standards to determine upper and lower limits of quantification (ULOQ and LLOQ, respectively) using a 7-point standard curve. Precision and accuracy of the extraction and quantification methods were calculated as the percent relative standard deviation (%RSD) of the spiked standards and percent spiked standard recovered, respectively. The goal was to achieve 100% accuracy (i.e., recover all spiked-in standard at quantification with minimal loss during run time) and good precision (i.e., have %RSD <15% to ensure reproducibility). Test medium was removed following chemical exposure, and cell viability was evaluated in the same wells by MTT. MTT procedures were as follows: after removal of test medium, 500 uL of 0.5 mg/ml of 3-[4,5-dimethylthiazol-2-y]2,5-diphenyltetrazoliumbromide solution was added to the cells. Following a 4-hour incubation at 37 C and 5% CO2 to allow formazan-crystal formation, the MTT solution was removed and blue formazan salt crystals were solubilized using 500uL anhydrous isopropanol with shaking for 20 minutes. Absorbance was read at 570 and 650nm using a Packard Fusion microplate reader. Background correction of absorbance units was used to determine percent change relative to controls. […] […]
For `CCNP(=S)(OC)O/C(C)=C/C(=O)OC(C)C` (stereo not given), the molecule was classed as inactive. `Clc1nc(Cl)nc(Nc2ccccc2Cl)n1`: the result was inactive. `COCc1cnc(C2=NC(C)(C(C)C)C(=O)N2)c(C(=O)O)c1` (stereo not given): the molecule was called inactive. As to `CCOc1nc(C(Cl)(Cl)Cl)ns1`, the molecule was called inactive. Still for that read-out and setting: for `Cc1c(COC(=O)[C@@H]2[C@H](/C=C(\Cl)C(F)(F)F)C2(C)C)cccc1-c1ccccc1` the value was “inactive”; for `COC(=O)NC(=S)Nc1ccccc1NC(=S)NC(=O)OC`, “inactive”; for `CN/C(=N\[N+](=O)[O-])NCc1cnc(Cl)s1`, “inactive”. On the same count and under the same terms, in the case of `CCOc1cc(C(C)(C)C)ccc1C1COC(c2c(F)cccc2F)=N1` (stereo not given) it was “inactive”; in that of `CCSC(=O)N1CCCCCC1`, “inactive”; in that of `COCC(=O)N(c1c(C)cccc1C)C(C)C(=O)OC` (stereo not given), “inactive”. For the molecule `CC1(C)CON(Cc2ccccc2Cl)C1=O`, the outcome was inactive. The same measure, in the same setting: in the case of `COc1cc(Cl)c(OC)cc1Cl` it was “inactive”. Turning to `CCOC(=O)C(C)OC(=O)c1cc(Oc2ccc(C(F)(F)F)cc2Cl)ccc1[N+](=O)[O-]` (stereo not given), the molecule was called inactive. For `CCN(CC)c1nc(C)cc(OP(=S)(OC)OC)n1`, the half-maximal activity concentration (AC50) (usually the concentration at which the activity in the assay is half-maximal) was 1.62 µM (active). Regarding `Nc1cnn(-c2ccccc2)c(=O)c1Cl`, the result was inactive. On to `COP(=S)(OC)Oc1ccc([N+](=O)[O-])c(C)c1`, for which the outcome was inactive.

As to `CCCC(=NOCC)C1=C(O)CC(CC(C)SCC)CC1=O` (stereo not given), the AC50 was 0.554 µM (active). Regarding `CC1(C)C(C=C(Cl)Cl)C1C(=O)OC(C#N)c1cccc(Oc2ccccc2)c1` (stereo not given), the call was inactive. Same read-out and setting: in the case of `O=C1C2CC=CCC2C(=O)N1SC(Cl)(Cl)Cl` (stereo not given) it was “inactive”.

On to `CC(C)Nc1nc(Cl)nc(NC(C)C)n1`, for which the AC50 was 23.1 µM (active). `O=C(Nc1ccccc1-c1ccc(Cl)cc1)c1cccnc1Cl`: the call was inactive.

For the molecule `COP(=S)(OC)SCn1nnc2ccccc2c1=O`, the result was inactive.

Regarding `Cc1nc(N(C)C)nc(OC(=O)N(C)C)c1C`, the outcome was inactive.

Consider `N#Cc1c(Cl)cccc1Cl`, for which the result was inactive. For `CC1(C)CCC(=Cc2ccc(Cl)cc2)C1(O)Cn1cncn1` (stereo not given), the call was inactive.

With `CCCN(CC)CC1COC2(CCC(C(C)(C)C)CC2)O1` (stereo not given), the result was inactive. With `CC(C)Oc1cccc(NC(=O)c2ccccc2C(F)(F)F)c1`, the result was inactive. `CC(C)(C)C(=O)C(Oc1ccc(Cl)cc1)n1cncn1` (stereo not given): the AC50 is 41.2 µM (active).

As to `CCN(CC)C(=O)C(C)Oc1cccc2ccccc12` (stereo not given), the molecule was called inactive. Turning to `CCC(C)n1c(=O)[nH]c(C)c(Br)c1=O` (stereo not given), the result was inactive.

Source of the values: PubChem BioAssay (EPA / NIEHS).
